Experimental data as given in PubChem BioAssay AID1903 (Southern Research Specialized Biocontainment Screening …, 2009).
The campaign covered roughly 310,000 compounds. About 1,200 (0.39%) were called active. The rule behind the calls is not given here. The list is a sample of the results. Measured potencies and affinities stand elsewhere.

The molecules below were run against Large T antigen (Simian virus 40) (UniProt P03070) (assay: SV40 large T antigen inhibitors, biochemical (AID 1903)). Conditions: SV40 large T antigen ATPase/helicase inhibition assay; at 20 µM; active compounds read high.
Large T antigen (Simian virus 40), sequence (P03070 whole entry, looked up): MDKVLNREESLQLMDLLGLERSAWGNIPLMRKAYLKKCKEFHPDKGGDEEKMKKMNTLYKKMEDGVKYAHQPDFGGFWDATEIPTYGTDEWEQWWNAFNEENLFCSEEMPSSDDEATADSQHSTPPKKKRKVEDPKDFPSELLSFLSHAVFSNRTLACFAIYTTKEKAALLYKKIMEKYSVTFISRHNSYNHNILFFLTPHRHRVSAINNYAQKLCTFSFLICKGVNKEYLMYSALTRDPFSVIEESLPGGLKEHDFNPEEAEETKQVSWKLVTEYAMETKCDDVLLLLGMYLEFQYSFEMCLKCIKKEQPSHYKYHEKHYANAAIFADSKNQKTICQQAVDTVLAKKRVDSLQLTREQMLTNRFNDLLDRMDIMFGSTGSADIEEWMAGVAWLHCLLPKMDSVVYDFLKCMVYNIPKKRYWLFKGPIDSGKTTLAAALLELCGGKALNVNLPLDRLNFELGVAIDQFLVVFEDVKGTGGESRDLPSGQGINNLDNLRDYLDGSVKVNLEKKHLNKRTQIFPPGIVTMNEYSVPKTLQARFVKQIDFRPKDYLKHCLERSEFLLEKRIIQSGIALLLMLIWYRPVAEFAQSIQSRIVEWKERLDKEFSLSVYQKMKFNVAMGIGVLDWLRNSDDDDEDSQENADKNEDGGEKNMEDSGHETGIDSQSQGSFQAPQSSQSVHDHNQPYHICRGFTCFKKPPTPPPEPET

inhibition, inactive:
Cc1ccc2[nH]c(=O)c(CN(CC3CCCO3)S(=O)(=O)c3c(C)ccc4nsnc34)cc2c1 (configuration not stated) -0.695%
CC(C)CC(CO)N1CCN(C(=O)c2ccccc2)CCC1=O (configuration not stated) 16.2%
CSc1ncc(Cl)c(C(=O)Nc2ccccc2[N+](=O)[O-])n1 30.7%
O=C1CC2(CCN(C(=O)c3cccc([N+](=O)[O-])c3)CC2)Oc2ccccc21 22.7%
COCc1ccc(C(=O)N2CCCC(Nc3ccc(C(C)C)cc3)C2)o1 (configuration not stated) 23.2%
CCCC(c1nnnn1Cc1ccco1)N1CCN(c2ccccc2)CC1 (configuration not stated) 24%
Cc1cc(Br)ccc1NC(=O)CN1C(=S)NC(C)(C)CC1C (configuration not stated) 5.62%
CN1C(=O)c2ccc(C(=O)NCc3ccc4c(c3)OCO4)cc2C1=O 4.66%
O=C(N/N=C/c1ccsc1)C1CC1 14.3%
O=C(N/N=C/c1ccc2c(c1)OCO2)C1CC1 -8.98%
Oc1ccc(/C=N/N(c2ccccc2)c2ccccc2)cc1O 20.4%
O=C(/C(=N/N=C/c1ccc(O)c(O)c1)c1ccccc1)c1ccccc1 32.3%
Cc1cccc(OCc2nnc(SCC(=O)Nc3ncc(C)s3)o2)c1 3.87%
O=C1Nc2ccccc2C1=Nc1ccc(Br)cc1 4.56%
O=C1Nc2ccccc2/C1=N\N1CCOCC1 27.9%
O=C(O)CCCCCNS(=O)(=O)c1cccc2c1C(=O)c1ccccc1C2=O 27%
COc1ccccc1NCCC(=O)O 26.5%
O=C(NCC(c1ccc(F)cc1)N1CCOCC1)c1cccnc1Sc1ccc(Cl)cc1 (configuration not stated) 11.1%
Nc1n[nH]c(=S)n1-c1ccc(Cl)cc1 5.6%
CCCn1cnc2cc(NCc3cccc(OC)c3)ccc21 36.7%
CCCn1cnc2cc(NCc3ccccc3O)ccc21 33.9%
COc1ccccc1-n1cnc2cc(NCc3ccccc3O)ccc21 33.3%
CCn1cnc2cc(NCc3ccccc3Cl)ccc21 21.6%
CCCCN(C(=O)CCCSc1nc2ccccc2[nH]1)c1c(N)n(Cc2ccccc2)c(=O)[nH]c1=O 3.22%
Cc1cccc(N/N=C(\C#N)S(=O)(=O)C(C)(C)C)c1 8.77%
O=C(O)CCCNC(=O)Cc1ccccc1 2.55%
O=C(Cc1cccs1)NNC(=O)c1ccc(F)cc1 8.96%
Cc1cc(Nc2ccccc2Cl)c2ccccc2n1 8.12%
C=CCOc1c(CNc2ccc(C(=O)O)cc2)cccc1OC 9.8%
C=CCOc1ccccc1CNc1ccc2c(c1)OCCO2 25.8%
COc1cccc(CNc2ccc3[nH]c(=O)[nH]c3c2)c1OCc1ccccc1Cl 37%
C=CCOc1c(CNc2cccc(C(=O)O)c2)cccc1OC 9.77%
COc1cccc(CNc2ccc(C(=O)O)cc2)c1OCc1ccccc1 7.38%
C=CCOc1ccccc1CNc1cccc(F)c1 -2.23%
COc1ccc2nc(NC(=O)C3CCN(C(=O)c4ccco4)CC3)sc2c1 -5.44%
Cc1ccc(NC(=O)c2ccc(F)cc2)cc1S(=O)(=O)N1CCCCCC1 7.24%
COCCn1c(=O)[nH]c2cc(C(=O)Nc3ccc(OC)c(Cl)c3)ccc2c1=O 4.08%
O=C(O)c1ccccc1N/N=C/c1c(Sc2nnnn2-c2ccccc2)nc2ccccn2c1=O 13.1%
O=c1c(/C=N/Nc2ccccc2)c(Sc2nnnn2-c2ccccc2)nc2ccccn12 0.84%
O=C(COc1ccc([N+](=O)[O-])cc1)Nc1ccc2c(c1)nc1n2CCOC1 14.9%
Cc1ccc(C(=O)CN(Cc2ccccc2)C2=NCCS2)cc1 -1.42%
C=CCN1C(=O)/C(=N/n2cnnc2)c2ccccc21 25.4%
c1ccc2c(c1)C(=Nn1cnnc1)c1ccccc1-2 3.9%
O=C(c1ccco1)N1CCC(c2nc3c(nnn3Cc3ccc(F)cc3)c(=O)[nH]2)CC1 12.3%
Cc1ccc(NC(=O)COC(=O)CCC(=O)c2cccs2)cc1S(=O)(=O)N1CCOCC1 14.2%
CC12CC3CC(C)(C1)CC(C(O)CN1CCOCC1)(C3)C2 (configuration not stated) 3.1%
N/C(=N\N=C\c1ccc(O)cc1)c1nonc1N 23.1%
COc1cc(/C=N/N=C(\N)c2nonc2N)cc(OC)c1O 36.3%
N/C(=N\N=C\c1cccc(O)c1)c1nonc1N 18.6%
COc1ccc(/C=N/N=C(\N)c2nonc2N)cc1OC 22.7%
CCOC(=O)c1c(NC(=S)N2CCN(C)CC2)sc(C)c1-c1ccccc1 9.17%
CCOC(=O)C1=C(O)C(=O)N(c2ccc(S(N)(=O)=O)cc2)C1c1ccc([N+](=O)[O-])cc1 (configuration not stated) 5.61%
Cc1ccc(NC(=O)Cc2ccsc2)cc1Cl 8.34%
C=CCC(C#Cc1ccc(C)cc1)N(CC)CC (configuration not stated) 2.04%
COCCNC(=O)CN(C(=O)CCC(=O)Nc1ccccn1)c1ccc(F)cc1 2.44%
N#Cc1ccccc1-c1ccccc1C(=O)N1CCCCC1 5.76%
CCc1ccc(NC(=O)c2ccc3c(c2)C(=O)N(Cc2ccco2)C3=O)cc1 9.22%
O=C(Nc1cccc(O)c1)c1ccc2c(c1)C(=O)N(Cc1ccco1)C2=O 8.23%
O=C(Nc1ccc(O)cc1)c1ccc2c(c1)C(=O)N(Cc1ccccc1)C2=O 35.7%
Cc1cccc(C(=O)Nc2ccc(NC(=O)c3ccccc3)cc2)c1 2.43%
Cc1cccc(C(=O)Nc2ccc(C(=O)Nc3ccc(O)cc3)cc2)c1 8.66%
COc1cc(C(=O)Nc2ccc(C(=O)O)cc2)ccc1OC(C)=O 17.2%
O=C(Nc1ccccc1O)c1ccc2c(c1)C(=O)N(N1C(=O)c3ccccc3C1=O)C2=O 5.64%
COC(=O)c1ccc(NC(=O)c2ccc(OC(C)=O)c(OC)c2)cc1 4.68%
CCCOC(=O)c1ccc(NC(=O)CSC2=Nc3ccccc3C3CC=NN23)cc1 (configuration not stated) 7.1%
CCCCNC(=O)c1cc2c(C)cc(C)cc2[nH]1 4.47%
COc1ccc(S(=O)(=O)n2nc(-n3c(C)ccc3C)c3c(F)cccc32)cc1OC 2.54%
COc1ccc(S(=O)(=O)N2CCN(c3ccc(C)cc3C)CC2)cc1OC 7.1%
CCn1cc(C(=O)N2CCN(c3ccc(OC)cc3)CC2)c(=O)c2cc(S(=O)(=O)N3CCCCC3)ccc21 15.4%
CN1CCN(C(=O)C2CCCN(S(=O)(=O)c3ccccc3)C2)CC1 (configuration not stated) 7.31%
CC1Cc2cc(/C=C3/SC(=S)N(C)C3=O)ccc2O1 (configuration not stated) 0.875%
O=C(COc1ccc2c3c(c(=O)oc2c1)CCCC3)N1C[C@H]2C[C@@H](C1)c1cccc(=O)n1C2 3.64%
N#C/C(=C\c1cccnc1)C(=O)Nc1ccc(Cl)cc1 14.4%
CCN(CC)C1CC(=O)N(c2cccc(C)c2)C1=O (configuration not stated) 0.27%
O=C1CC(N2CCSCC2)C(=O)N1c1cccc(Br)c1 (configuration not stated) 10.7%
COC(C/C=C\[C@H](O)[C@@H](C)OCc1ccccc1)OC 2.9%
COC(=O)c1ccc(-c2sc3nc(N4CCOCC4)c4c(c3c2N)CC(C)(C)OC4)o1 -1.68%
CC1(C)Cc2c(c(N3CCOCC3)nc3sc(-c4ccc(C(=O)O)o4)c(N)c23)CO1 21.9%
COC(=O)c1ccccc1NS(=O)(=O)c1ccc(Cl)nc1 4.72%
N#CC1=C(N)OC2=C(C(=O)CCC2)C1c1cccs1 (configuration not stated) 23%
O=C(NCC(c1cccnc1)N1CCN(c2ccc(F)cc2)CC1)C1CCCCC1 (configuration not stated) 18.4%
O=C(NCC(c1cccnc1)N1CCN(c2ccccc2)CC1)C1CCCCC1 (configuration not stated) 2.45%
CCN(c1ccccc1)c1nc2ccsc2c(=O)s1 3.95%
COc1ccc(S(=O)(=O)N2CC=C(C(=O)Nc3ccc(NC(C)=O)cc3)CC2)cc1 8.65%
COc1ccc(N(CC(=O)NCCC2=CCCCC2)S(C)(=O)=O)cc1 1.47%
NS(=O)(=O)c1ccc(NC(=O)COC(=O)COc2ccccc2)cc1 3.76%
CCCc1nnc(NC(=O)C(C)N2C(=O)C3C4C=CC(C4)C3C2=O)s1 (configuration not stated) 4.05%
Cc1ccc(-n2nnnc2C(Cl)c2nnnn2-c2ccc(C)cc2)cc1 7.23%
c1ccc(-n2nnnc2Cc2nnnn2-c2ccccc2)cc1 -7.53%
c1ccc(-c2nnnn2-c2ccccc2)cc1 12.4%
Cc1ccc(-c2nnnn2-c2ccc(C)cc2)cc1 -0.57%
COc1cc(OC)cc(C(=O)N[C@H](C(=O)Nc2cccc(S(=O)(=O)N3CCCC3)c2)C(C)C)c1 11.5%
O=C(Nc1cccc(-c2cn3c(n2)SCC3)c1)c1ccc(Br)o1 7.7%
COc1ccccc1OCCC(=O)NCc1ccc2c(c1)OCO2 8.06%
Cc1[nH]c2ccccc2c1C(=O)COC(=O)c1cccc(S(=O)(=O)N2CCCCC2)c1 7.32%
Cc1ccc(N/C=C2\CCCCC2=O)c(C)c1 8.76%
CC(=O)Nc1ccc(N/C=C2/CCCC2=O)cc1 16.2%
